Hit rate of the full screen: of about 330,000 compounds, about 1,900 (0.58%) were called active. Roughly 4% stayed inconclusive and do not appear here. Rule as the data show it: inconclusive = inhibition above about 70% without an active follow-up result; inactive = below that. The list is a sample of the results. Results with a measured potency or affinity are listed apart.

The nature of the experiment: M. tuberculosis growth inhibition, HTS (AID 449762).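 Also: bacterial growth assessed after seven days of incubation.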 As to conditions: M. tuberculosis H37Rv growth inhibition, 7H9 media; at 25 µM; hits give high values.
One may read the inhibition as the relative decrease from the control value, in per cent. Take `Cc1ccc2cc(CCNC(=O)c3ccc4c(c3)OCO4)c(=O)[nH]c2c1C`: the inhibition was -3.26% (inactive).
The value for `Cn1c(=O)n(C)c2cc(NC(=O)CCl)ccc21` was 64.7% (inactive); that for `Cn1ccc(NC(=O)CCl)n1` was 57.5% (inactive).
The value for `CSc1ccc(CCNS(=O)(=O)c2c(C)[nH]c(C)c2C(=O)N2CCCCC2)cc1` was -2.39% (inactive); that for `Cc1ccc(NC(=O)C2CCC(CNC(=O)[C@@H]3Cc4ccccc4CN3)CC2)c(C)c1` (some centres undefined) was 7.99% (inactive).
As for `Cn1c(O)c(/C=N/N2CCCCC2)c(=O)[nH]c1=O`, the inhibition was -3.56% (inactive).
With `C=CCSC1=C(C#N)C(c2ccccc2C)CC(=O)N1` (centres undefined), the inhibition was 1.95% (inactive).
The value for `COc1cc2[nH]c(=O)n(C3CCCCC3)c(=O)c2cc1OC` was -2.86% (inactive); that for `COc1c[nH]n(-c2ccccc2)c(=O)c1=O` was 2% (inactive); that for `O=C1C=C(c2ccc3ccccc3c2)C[C@@H](c2ccc(Cl)cc2)C1` was 19.3% (inactive).
To `COc1ccc([C@H]2CC(=O)C=C(c3ccc4[nH]ccc4c3)C2)cc1OC` belongs 55.7% (inactive); to `O=C(Nc1ccc(F)c(F)c1)C1CCN(S(=O)(=O)c2cccc3nonc23)CC1`, -5.72% (inactive).
In the case of `Cn1nc(C(=O)Nc2cc(Cl)ccc2N2CCCC2)c2ccccc2c1=O`, the inhibition was 1.5% (inactive).
The value for `Cc1cccnc1NC(=O)COc1ccc2c(c1)CCC2` was 54.8% (inactive).
To `CC(=O)Nc1ccc(NC(=O)COc2ccc3c(c2)CCC3)cc1` belongs 1.68% (inactive); to `O=C(c1ccc2snnc2c1)N1CCCCC1`, -3.95% (inactive); to `Cc1ccc(N2CC(C(=O)Nc3nccs3)CC2=O)cc1Cl` (centres undefined), 10.9% (inactive).
As for `CCc1nnc(NC(=O)C2CC(=O)N(c3ccc(C)cc3)C2)s1` (centres undefined), the inhibition was 11.9% (inactive).
`COC(=O)/C(C#N)=C/c1c(-c2ccccc2)nc2n1CCS2`: the inhibition was -12.2% (inactive).
The value for `CCNc1nc(NC(C)C)nc(NS(=O)(=O)c2ccc(N)cc2)n1` was -9.39% (inactive).
The value for `CC(/C=C/c1ccco1)=N\NC(=O)c1cccnc1` was -3.96% (inactive).
Turning to `O=C(N/N=C/C=C/c1ccccc1)c1cccnc1`, the inhibition is -0.94% (inactive).
`S=C1NCN(Cc2ccco2)CN1Cc1ccco1`: the inhibition was 7.57% (inactive).
The value for `COCCN1CSC(=S)N(Cc2ccco2)C1` was 66.9% (inactive); that for `CC(C)N1CSC(=S)N(Cc2ccccc2)C1` was 64.3% (inactive).
Consider `CC(C)(C)N1CSC(=S)N(Cc2ccccc2)C1`, for which the inhibition is 65% (inactive).
`O=C(CCN1C(=O)c2ccccc2C1=O)Nc1ccc(F)cc1`: the inhibition was -6.8% (inactive).
In the case of `CN(C)CCCN(C(=O)c1nc2ccccc2s1)c1nc2ccc(F)cc2s1`, the inhibition was -11.9% (inactive).
The value for `CN(C)CCCN(C(=O)c1cc(-c2cccs2)nc2ccccc12)c1nc2c(F)cccc2s1` was 49.4% (inactive).

The values above are taken from PubChem BioAssay AID449762 (Southern Research Specialized Biocontainment Screening …, 2010).
